Laboratory results taken from PubChem BioAssay AID1159580 (chemical genetic matrix, 2015).
About 2,000 (36%) of roughly 5,500 compounds were called active. Inconclusive results (about 18%) are left out. Cut-off read from the data, not from the text of the source: active = normalized growth mostly below about 0.91 (no sharp cut-off); inconclusive = no clear call, values can overlap the other calls; inactive = mostly above about 0.92. This is one part of the list.

Assay: chemical genetic growth profiling, strain panel (AID 1159580);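 note: tested at 20 µM; growth read once vehicle control cultures reached saturation at 30 °C; 1 = growth at the plate median or of vehicle wells; lower values mean less growth of the strain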
Details: growth OD

Measured: normalized growth

COc1ccc(CCC(=O)c2c(O)cc(O[C@@H]3O[C@H](CO)C(O)[C@H](O)C3O[C@@H]3O[C@@H](C)[C@H](O)[C@@H](O)[C@H]3O)cc2O)cc1O (some centres not stated)
inactive: S. cerevisiae deletion strains, locus YJR075W, strain HOC1, stronger effect = lower value 0.996 | S. cerevisiae deletion strains, locus YKL009W, strain mrt4, stronger effect = lower value 1 | S. cerevisiae deletion strains, locus YKL068W, stronger effect = lower value 0.972 | S. cerevisiae deletion strains, locus YKL085W, strain MDH1 (second series), stronger effect = lower value 0.982 | S. cerevisiae deletion strains, locus YKL085W, strain MDH1, stronger effect = lower value 0.982 | S. cerevisiae deletion strains, locus YKL160W, strain elf1, stronger effect = lower value 1 | S. cerevisiae deletion strains, locus YKL190W, strain CNB1, stronger effect = lower value 0.999 | S. cerevisiae deletion strains, locus YKR001C, strain vps1, stronger effect = lower value 0.989 | S. cerevisiae deletion strains, locus YKR026C, strain gcn3, stronger effect = lower value 1.02 | S. cerevisiae deletion strains, locus YKR091W, strain srl3, stronger effect = lower value 1.01 | S. cerevisiae deletion strains, locus YLL001W, strain dnm1, stronger effect = lower value 1 | S. cerevisiae deletion strains, locus YLL026W, stronger effect = lower value 1.02 | S. cerevisiae deletion strains, locus YLL041C, strain sdh2, stronger effect = lower value 1.02 | S. cerevisiae deletion strains, locus YLR027C, strain aat2, stronger effect = lower value 1 | S. cerevisiae deletion strains, locus YLR039C, strain RIC1, stronger effect = lower value 0.982 | S. cerevisiae deletion strains, locus YLR058C, strain SHM2, stronger effect = lower value 1 | S. cerevisiae deletion strains, locus YLR102C, strain apc9, stronger effect = lower value 0.973 | S. cerevisiae deletion strains, locus YLR113W, strain HOG1, stronger effect = lower value 0.98 | S. cerevisiae deletion strains, locus YLR221C, strain rsa3, stronger effect = lower value 1.04 | S. cerevisiae deletion strains, locus YLR258W, strain gsy2, stronger effect = lower value 1.04 | S. cerevisiae deletion strains, locus YLR262C, strain YPT6 (second series), stronger effect = lower value 1.05 | S. cerevisiae deletion strains, locus YLR262C, strain YPT6, stronger effect = lower value 0.97 | S. cerevisiae deletion strains, locus YLR268W, strain sec22, stronger effect = lower value 0.95 | S. cerevisiae deletion strains, locus YLR320W, strain mms22, stronger effect = lower value 1.06 | S. cerevisiae deletion strains, locus YLR330W, strain CHS5, stronger effect = lower value 0.993 | S. cerevisiae deletion strains, locus YLR342W, strain FKS1 (second series), stronger effect = lower value 1.06 | S. cerevisiae deletion strains, locus YLR342W, strain FKS1, stronger effect = lower value 1.02 | S. cerevisiae deletion strains, locus YLR357W, strain rsc2, stronger effect = lower value 1.01 | S. cerevisiae deletion strains, locus YLR370C, strain arc18, stronger effect = lower value 1.01 | S. cerevisiae deletion strains, locus YLR371W, strain rom2, stronger effect = lower value 0.983 | S. cerevisiae deletion strains, locus YLR384C, strain iki3, stronger effect = lower value 1.04 | S. cerevisiae deletion strains, locus YLR418C, strain cdc73, stronger effect = lower value 0.985 | S. cerevisiae deletion strains, locus YML016C, strain PPZ1, stronger effect = lower value 1.01 | S. cerevisiae deletion strains, locus YML032C, strain rad52, stronger effect = lower value 0.966 | S. cerevisiae deletion strains, locus YML120C, strain ndi1, stronger effect = lower value 1.01 | S. cerevisiae deletion strains, locus YML124C, strain tub3, stronger effect = lower value 0.984 | S. cerevisiae deletion strains, locus YMR058W, strain fet3, stronger effect = lower value 1.03 | S. cerevisiae deletion strains, locus YMR078C, strain ctf18, stronger effect = lower value 0.989 | S. cerevisiae deletion strains, locus YMR125W, strain sto1, stronger effect = lower value 1.01 | S. cerevisiae deletion strains, locus YMR129W, stronger effect = lower value 1.02 | S. cerevisiae deletion strains, locus YMR205C, strain PFK2, stronger effect = lower value 1.02 | S. cerevisiae deletion strains, locus YMR223W, strain ubp8, stronger effect = lower value 1.01 | S. cerevisiae deletion strains, locus YMR231W, strain pep5, stronger effect = lower value 0.995 | S. cerevisiae deletion strains, locus YMR263W, strain SAP30, stronger effect = lower value 0.989 | S. cerevisiae deletion strains, locus YMR307W, strain GAS1, stronger effect = lower value 1.04 | S. cerevisiae deletion strains, locus YNL067W, strain RPL9B, stronger effect = lower value 0.989 | S. cerevisiae deletion strains, locus YNL071W, strain lat1, stronger effect = lower value 1.01 | S. cerevisiae deletion strains, locus YNL128W, strain TEP1, stronger effect = lower value 0.989 | S. cerevisiae deletion strains, locus YNL153C, strain GIM3, stronger effect = lower value 0.988 | S. cerevisiae deletion strains, locus YNL183C, strain NPR1, stronger effect = lower value 0.899 | S. cerevisiae deletion strains, locus YNL209W, strain ssb2, stronger effect = lower value 1.01 | S. cerevisiae deletion strains, locus YNL233W, strain BNI4, stronger effect = lower value 0.994 | S. cerevisiae deletion strains, locus YNL248C, strain rpa49, stronger effect = lower value 1.04 | S. cerevisiae deletion strains, locus YNL250W, strain rad50, stronger effect = lower value 0.979 | S. cerevisiae deletion strains, locus YNL271C, strain bni1, stronger effect = lower value 0.981 | S. cerevisiae deletion strains, locus YNL298W, strain CLA4, stronger effect = lower value 0.984 | S. cerevisiae deletion strains, locus YNL307C, strain MCK1, stronger effect = lower value 0.993 | S. cerevisiae deletion strains, locus YNL322C, strain KRE1 (second series), stronger effect = lower value 1.01 | S. cerevisiae deletion strains, locus YNL322C, strain KRE1, stronger effect = lower value 0.993 | S. cerevisiae deletion strains, locus YNR049C, strain mso1, stronger effect = lower value 1.02 | S. cerevisiae deletion strains, locus YNR052C, strain pop2, stronger effect = lower value 0.993 | S. cerevisiae deletion strains, locus YOL006C, strain TOP1, stronger effect = lower value 0.929 | S. cerevisiae deletion strains, locus YOL012C, strain htz1 1.02 | S. cerevisiae deletion strains, locus YOL147C, strain pex11, stronger effect = lower value 0.989 | S. cerevisiae deletion strains, locus YOR001W, strain rrp6, stronger effect = lower value 1.05 | S. cerevisiae deletion strains, locus YOR061W, strain CKA2, stronger effect = lower value 0.999 | S. cerevisiae deletion strains, locus YOR069W, strain VPS5, stronger effect = lower value 1 | S. cerevisiae deletion strains, locus YOR070C, strain gyp1, stronger effect = lower value 1 | S. cerevisiae deletion strains, locus YOR080W, strain dia2, stronger effect = lower value 1.03 | S. cerevisiae deletion strains, locus YOR083W, strain WHI5, stronger effect = lower value 1 | S. cerevisiae deletion strains, locus YOR106W, strain vam3, stronger effect = lower value 0.992 | S. cerevisiae deletion strains, locus YOR136W, strain idh2, stronger effect = lower value 0.99 | S. cerevisiae deletion strains, locus YOR144C, strain elg1, stronger effect = lower value 0.977 | S. cerevisiae deletion strains, locus YOR184W, strain ser1, stronger effect = lower value 0.985 | S. cerevisiae deletion strains, locus YOR231W, strain MKK1, stronger effect = lower value 0.97 | S. cerevisiae deletion strains, locus YOR265W, strain rbl2, stronger effect = lower value 1.02 | S. cerevisiae deletion strains, locus YOR270C, strain vph1, stronger effect = lower value 1.07 | S. cerevisiae deletion strains, locus YOR290C, strain snf2, stronger effect = lower value 0.965 | S. cerevisiae deletion strains, locus YOR316C, strain cot1, stronger effect = lower value 0.967 | S. cerevisiae deletion strains, locus YPL051W, strain arl3, stronger effect = lower value 1.02 | S. cerevisiae deletion strains, locus YPL055C, strain LGE1, stronger effect = lower value 0.982 | S. cerevisiae deletion strains, locus YPL078C, strain atp4, stronger effect = lower value 0.989 | S. cerevisiae deletion strains, locus YPL106C, strain sse1, stronger effect = lower value 1.02 | S. cerevisiae deletion strains, locus YPL240C, strain hsp82, stronger effect = lower value 1.02 | S. cerevisiae deletion strains, locus YPL241C, strain CIN2, stronger effect = lower value 0.993 | S. cerevisiae deletion strains, locus YPL256C, strain CLN2, stronger effect = lower value 0.962 | S. cerevisiae deletion strains, locus YPR119W, strain clb2, stronger effect = lower value 0.975 | S. cerevisiae deletion strains, locus YPR141C, strain kar3, stronger effect = lower value 0.986 | S. cerevisiae deletion strains, locus YPR163C, strain tif3, stronger effect = lower value 0.985 | S. cerevisiae deletion strains, locus YPR167C, strain met16, stronger effect = lower value 0.97 | S. cerevisiae deletion strains, strain wtn01, stronger effect = lower value 1 | S. cerevisiae strains, strain wild type, stronger effect = lower value 0.995
